Reference: the supplement of paper PMC3334620
In all, about 33,000 sequences were measured (“E-score (-0.5 to 0.5)”: median about -0.035, highest 2% from about 0.34 on). For the sample, the highest values were picked, then their nearest neighbours and some sequences at random.

Molecular target: T1, Mot3 (UniProt P54785)
T1 sequence: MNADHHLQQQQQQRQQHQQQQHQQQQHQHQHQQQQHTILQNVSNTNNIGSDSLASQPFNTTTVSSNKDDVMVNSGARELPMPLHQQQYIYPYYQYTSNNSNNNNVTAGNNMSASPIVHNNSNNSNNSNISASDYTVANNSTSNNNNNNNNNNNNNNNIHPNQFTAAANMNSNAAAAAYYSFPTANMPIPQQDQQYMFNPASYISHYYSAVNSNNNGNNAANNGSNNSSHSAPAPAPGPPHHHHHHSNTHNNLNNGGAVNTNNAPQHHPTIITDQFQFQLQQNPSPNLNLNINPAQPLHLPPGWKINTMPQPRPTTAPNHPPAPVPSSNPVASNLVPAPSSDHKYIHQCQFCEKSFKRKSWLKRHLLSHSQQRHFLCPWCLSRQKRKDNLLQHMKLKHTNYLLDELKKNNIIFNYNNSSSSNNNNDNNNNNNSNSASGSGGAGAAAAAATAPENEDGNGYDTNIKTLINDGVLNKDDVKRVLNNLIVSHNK
Test: PBM E-score (8-mer binding enrichment) (E-score (-0.5 to 0.5)); higher = stronger / more preferred TF binding
Conditions: protein concentration: 200 nM; construct: GST-full length
Experimental: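 Universal 'all 10-mer' protein binding microarrays (Agilent AMADID 015681) probed with GST-tagged S. cerevisiae TFs (full-length or DBD) made by in vitro transcription/translation (PURExpress), about 100-200 nM. Bound TF was detected with fluorescent anti-GST. Each ungapped 8-mer (which stands for itself and its reverse complement) is scored by the PBM enrichment score (E-score), a modified Wilcoxon-Mann-Whitney statistic from -0.5 to +0.5, computed with the Universal PBM Analysis Suite. Scale: above 0.35 generally sequence-specific binding.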

Row | Sequence | PBM E-score
1 | TAGGGTCA | -0.0851
2 | TACACGGA | 0.357
3 | CGTTGGCA | 0.00506
4 | ATGCAATG | -0.0896
5 | ATCGGACA | -0.0499
6 | CTTAAGCA | 0.104
7 | CCATGTGA | 0.141
8 | CTTAAAGC | 0.00562
9 | GCCTTTAA | 0.322
10 | GCACAGCA | 0.144
11 | CGACTCTC | -0.347
12 | ACAGGCAG | 0.239
13 | CGTCTGTA | 0.135
14 | AACCTGGG | 0.0477
15 | TGTTATAA | 0.35
16 | CCAGGCAC | 0.487
17 | ACCCTTTA | 0.167
18 | CGATGTAG | 0.103
19 | CCCTACAG | -0.128
20 | GAACACGA | 0.187
21 | AGGTACCT | 0.434
22 | CAATTGCA | -0.0452
23 | CTTTACAA | 0.326
24 | GCAGGAAA | 0.451
25 | CTACACTA | 0.135

Row | Sequence | PBM E-score
26 | ATCCGGTG | 0.0537
27 | GGGCTAAA | -0.189
28 | ACTGTAAG | 0.0605
29 | AGTACATG | 0.289
30 | ATCGTGTA | 0.39
31 | AAGGAATT | -0.0259
32 | ACCTGAAG | -0.135
33 | CCTACACG | 0.336
34 | TCTACCCA | -0.077
35 | CTGCAAGA | 0.0551
36 | GAGACTCA | -0.251
37 | CCTGTGTA | 0.357
38 | GTAGGCCA | 0.00764
39 | ACGCAACT | 0.0644
40 | CGTTTGAG | -0.0011
41 | AAAGGCGG | 0.0743
42 | CAGGCATC | 0.402
43 | AGCACCGA | -0.168
44 | TCTATTCA | 0.165
45 | GGAGAAAA | -0.133
46 | CAGGAATG | -0.0291
47 | CTGTACAC | 0.265
48 | AGCGTAAA | 0.12
49 | AATTACAG | 0.27
50 | GGTGCTAA | -0.0828

Row | Sequence | PBM E-score
51 | ACGTGTTC | 0.221
52 | AATACGCG | 0.354
53 | GGCCTAAA | 0.0327
54 | AAAGGTTC | 0.12
55 | AAGTGTAG | 0.158
56 | ACTACATG | 0.362
57 | ACCTCATG | -0.175
58 | CCCAGGCC | -0.191
59 | CCGCGGGA | -0.23
60 | AACACGTT | 0.365
61 | ACATAGGT | 0.282
62 | GAAGGATA | -0.0542
63 | AGATAGCG | -0.0829
64 | AGACGTTC | -0.008
65 | AGGCAAAA | 0.467
66 | CCACGATC | 0.0336
67 | CGCAAAAC | 0.0841
68 | CTGCGTAA | 0.302
69 | ATTACGGG | -0.00149
70 | ACCTAGGT | 0.124
71 | ACTAGGTG | 0.125
72 | AGGCACAA | 0.489
73 | AACTTCGC | -0.0198
74 | CAGTTGTA | 0.00216
75 | CCAGGCGC | -0.00734

Row | Sequence | PBM E-score
76 | CCGTGTTC | 0.27
77 | ACGTGCCA | 0.00099
78 | CCCAGTGA | -0.203
79 | AACACGTA | 0.32
80 | AAAGATGG | -0.0558
81 | CAGGTACA | 0.406
82 | ATCCTAAA | -0.0533
83 | GGTGCCAA | -0.14
84 | AAATCGCC | -0.255
85 | AGAAGAGA | -0.102
86 | ATCTACAC | 0.375
87 | GAAAAGCC | -0.338
88 | CCGGTACG | -0.199
89 | ACGTCGCC | -0.00307
90 | GCTACACA | 0.253
91 | AGCGTGCA | 0.092
92 | CGGGTACC | 0.0123
93 | GGTGCCCA | 0.293
94 | GGAGACCC | -0.0421
95 | GGCGTGAC | 0.017
96 | CAGAACCC | -0.0803
97 | GTAAGGTA | 0.321
98 | TCTAGGAA | 0.315
99 | AAGGAACC | 0.462
100 | ATCGGCAT | -0.0895

Row | Sequence | PBM E-score
101 | TACCTTCA | 0.376
102 | ACACAGGC | 0.354
103 | CTTTTACA | 0.345
104 | CGCCACCC | -0.0907
105 | TAGAGGCA | 0.389
106 | ACGTAATG | 0.348
107 | AAACGTGG | -0.0479
108 | TGCAGGCA | 0.484
109 | ATCCATAG | -0.206
110 | ACGGTGCG | 0.0148
111 | AGCAAGGG | -0.137
112 | ACATGAAG | 0.344
113 | CTATGAAC | 0.2
114 | CAAGGCAG | 0.0705
115 | ACCAGGCA | 0.446
116 | CGCGCGTC | 0.0273
117 | ATGAAGTA | -0.0752
118 | GACATGTA | 0.355
119 | ATCATGTA | 0.392
120 | GACATACA | 0.218
121 | ACCTACAC | 0.258
122 | ATGAACGC | 0.145
123 | AAGACCTG | -0.079
124 | AAGACAGA | 0.149
125 | GGCGCCCC | -0.0368

Row | Sequence | PBM E-score
126 | CATGTAGC | 0.276
127 | GGCACGTA | 0.363
128 | CACGTTCG | 0.00382
129 | ACAAGTGC | 0.201
130 | ACACAGGG | 0.213
131 | CGTGTAGA | 0.414
132 | CCCCACAA | -0.0534
133 | CGGTAATC | -0.149
134 | AAGGGGGC | -0.138
135 | CCGGAAAG | -0.215
136 | AACCAGGT | -0.172
137 | ACACTGAT | -0.138
138 | CGTGCTTC | 0.0855
139 | AACGTTAT | 0.123
140 | CTAGGCAG | -0.0742
141 | AGGCAACG | 0.485
142 | AGTATGTA | 0.289
143 | AAGGAAAG | 0.441
144 | CGGCATTC | -0.249
145 | CCCTGTTA | 0.12
146 | AGGTGTAG | 0.0602
147 | GCTATGCA | -0.154
148 | AGAATGGA | -0.0583
149 | CTACACGC | 0.356
150 | TATACACA | 0.364

Row | Sequence | PBM E-score
151 | GGTGTTAA | 0.28
152 | AAATACAC | 0.37
153 | ATGTTAAT | 0.338
154 | GGGAACAC | 0.0104
155 | CTGGCCCA | -0.265
156 | GGTTCCTA | 0.454
157 | ACAGGTTA | 0.155
158 | ATGTAATG | 0.395
159 | AGTGTTAA | 0.264
160 | AAGAGGCT | -0.222
161 | GGGGGCAC | -0.156
162 | TATTCACA | 0.221
163 | AAGTGTAT | 0.117
164 | CAAGTCGA | -0.156
165 | AAAGCCGG | -0.133
166 | CGGTTTAC | 0.134
167 | ACACGGGT | 0.348
168 | ATGTGCTG | 0.147
169 | ATACACGA | 0.352
170 | CTAAGGAC | -0.231
171 | CCTATGTA | 0.348
172 | AGTGTAAC | 0.128
173 | AAATGTAA | 0.346
174 | GACGATCC | -0.0936
175 | CGCCTTGA | -0.0273

Row | Sequence | PBM E-score
176 | CGAAACTA | -0.136
177 | AGGTTCAT | -0.0206
178 | AAAGGAAT | -0.0306
179 | CGGAATAG | -0.201
180 | CAAAGCCC | -0.0136
181 | ATTCTGTC | -0.0735
182 | ATATGTTA | 0.284
183 | AAATGGGG | -0.133
184 | GGCGTAAA | 0.146
185 | CGATACTC | -0.259
186 | CTCAGCAG | -0.113
187 | GAGTTAAC | 0.0651
188 | CCTACTTC | -0.0137
189 | ACTTTTCC | 0.0601
190 | GTCTTAAA | -0.131
191 | TCGTGCCA | -0.155
192 | AGGTTTGG | -0.141
193 | AATAGGCC | -0.0184
194 | AGGAAAGG | 0.371
195 | ATTACATG | 0.435
196 | CGCGTGGC | -0.155
197 | AACTAAGA | 0.0799
198 | GGGTAAAC | -0.0508
199 | TGCCTTAA | 0.471
200 | CCCGTGTA | 0.376

Row | Sequence | PBM E-score
201 | CAGGAACC | 0.46
202 | GAGGCAGC | -0.0844
203 | GATGAAGA | -0.135
204 | GTATGTGA | 0.0776
205 | ACTTCCTA | -0.09
206 | CTCGTCGA | -0.0922
207 | GGCACGAA | 0.271
208 | AGGAACTC | 0.396
209 | AGTACCAG | -0.106
210 | GACTGGTA | -0.00685
211 | CATTCCTA | -0.129
212 | CTCGGCTA | -0.0141
213 | AAGACGGC | -0.265
214 | ACGTTCCG | -0.144
215 | CGGCAATC | -0.109
216 | GATCCTCC | -0.303
217 | GGTGCCAC | -0.168
218 | ACGTAAAT | 0.272
219 | CAGGGACG | 0.0493
